The source of these data is ChEMBL document CHEMBL4513137, “CO-ADD screening of University of Manchester (UK) compounds”.

Out of some 23,000 compounds screened, about 30 (0.1%) showed an effect of 50% or more. This excerpt belongs to a sample that is enriched for strong results. Potency and affinity values are given separately.

For this experiment, the system named is Pseudomonas aeruginosa. The conditions noted are these: Concentration 32 ug.mL-1; ASSAY_TEST Inhibition of Bacterial Growth; detection method Absorption (OD600); MEDIA CAMHB; plate type 384well; NBS; CORNING #3640; time 18 hr.
For `CC(=O)c1ccc(-c2ccccc2Nc2ccccc2)cc1`, the Inhibition (as a rule, the change of the read-out against control, counted positive when it falls) was determined as 28.85%. Under `COc1cccc(Nc2ccccc2)c1-c1c(Cl)cc(Br)cc1Cl` stands 61.56%; under `COc1cc([N+](=O)[O-])ccc1-c1c(Nc2ccccc2)cccc1OC`, 30.66%; under `O=[N+]([O-])c1ccc(-c2ccccc2Nc2ccccc2)cc1C(F)(F)F`, 49.55%. `O=[N+]([O-])c1ccc(-c2ccccc2Nc2ccccc2)cc1`: the Inhibition stood at -5.45%. With `Clc1cc(Br)cc(Cl)c1-c1ccccc1Nc1ccccc1`, the Inhibition came to 32.77%.

As to `Cc1ccccc1Nc1ccccc1-c1ccc([N+](=O)[O-])cc1`, the Inhibition is on record as -5.81%. Under `c1ccc(Nc2ccccc2-c2ncccn2)cc1` stands 60.14%. Take `O=[N+]([O-])c1ccc(-c2ccccc2Nc2ccccc2)cc1F`: the Inhibition was 55.36%. With `COc1ccc(Nc2ccccc2-c2ccc([N+](=O)[O-])cc2)cc1`, the Inhibition was determined as 65.22%. On to `O=[N+]([O-])c1ccc(-c2c(Nc3ccccc3)cccc2-c2ccccc2)cc1`, for which the Inhibition was found to be 19.1%.
